Inconclusive results are not listed. Activity calls are given as the source filed them. Unless noted, calls come from the whole dose curve; as a rule, active = well fitted curve in either direction with a large enough effect (not every such curve was filed as active); inconclusive = small, poorly fitted or top-dose-only effect, or another doubt; inactive = flat fitted curve, though single readings scatter.
Legend:
[1] = target: Lysosomal acid glucosylceramidase (Homo sapiens) (UniProt P04062); experiment: Glucocerebrosidase-p2 (AID 348; in the data active = potency below about 10 µM; note: potency is the fitted concentration of half-maximal effect); settings: purified GBA, blue fluorogenic substrate, 40 min
Method in brief: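 Normal human glucocerebrosidase (0.2 nM) with blue fluorogenic substrate (80 uM final) in citrate/phosphate pH 5.9 with 10mM sodium taurocholate, 0.01% tween-20; 40 min RT, NaOH/glycine stop; fluorescence Ex 365/Em 440; AC50 from a titration from 0.6 nM upwards.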

[2] = AP1 Signaling Pathway (AID 357); settings: ME-180 AP-1-bla reporter, EGF-induced, beta-lactamase ratio, 5 h; at 7.69 µM (top of the series) unless noted;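 note: ME-180 reporter cells stimulated with EGF at its EC50 level; % is set by controls: 0 for no effect and ±100 for the full control effect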
Method in brief: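 Modulation of EGF-driven AP-1 transcription was assessed with a beta-lactamase reporter in ME-180 cells. Compound and EC50 EGF were co-incubated 5 hours at 37 °C before 2.5-hour CCF4 loading at room temperature and dual-emission reading.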

[3] = target: Cytochrome P450 1A2 (Homo sapiens) (UniProt P05177); experiment: p450-cyp1a2 (AID 410; calls by dose curve; note: potency is the fitted concentration of half-maximal effect;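 for activity change, negative = inhibition: -100% = full effect of reference inhibitor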); settings: recombinant CYP1A2, luciferin-ME demethylation, luminescence; series mostly up to 11.4 µM
Method in brief: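 Luminescent demethylation readout: Luciferin-ME (100uM, equal to Km) turned over by 20nM CYP1A2 for 60 min at room temperature after NADPH regeneration addition, following 10 min compound preincubation. Normalization used 57 uM furafylline as full inhibition.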

[4] = NFAT Signaling Pathway (AID 444); settings: Jurkat NFAT-bla M1, carbachol, beta-lactamase ratio, 5 h; at 7.69 µM (top of the series) unless noted;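 note: carbachol stimulus at about its EC50 of 1 µM final; % is set by controls: 0 for no effect and ±100 for the full control effect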
Method in brief: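 Jurkat cells with NFAT-driven β-lactamase reporter and co-expressed M1 receptor, stimulated with carbachol (final 1 uM, ~EC50), compound titration, 5 h at 37 °C. CCF4 loaded 1 h at RT; 460/530 nm ratio gave %activity and AC50.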

[5] = Stat Signaling Pathway (AID 446); settings: ME-180 (cervical carcinoma) SIE beta-lactamase reporter, IL-6 stimulated, 5 h; at 7.69 µM (top of the series) unless noted;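 note: ME-180 cervical cancer cells given 40 pM IL-6 alongside compound; SIE-controlled beta-lactamase reporter measured as 460/530 nm FRET emission ratio; % is set by controls: 0 for no effect and ±100 for the full control effect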
Method in brief: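 Compound effects on IL-6-induced STAT reporter activity were measured in ME-180 cells. After overnight culture, cells were co-treated with 40 pM IL-6 for 5 hrs before beta-lactamase substrate loading at room temperature.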

[6] = target: Glucocorticoid receptor (Homo sapiens) (UniProt P04150); experiment: GR-GFP Redistribution (AID 450;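 active = compounds whose dose series gives a full or clear partial fitted curve of increased nuclear translocation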; note: potency is the fitted concentration of half-maximal effect); settings: U2OS GR-GFP nuclear translocation, laser cytometry, 2 h
[7] = target: Mitogen-activated protein kinase 10 (Mus musculus) (UniProt Q61831); experiment: JNK3 AlphaScreen Assay (AID 530); settings: JNK3 lysate, c-Jun phosphorylation; series mostly up to 11.4 µM;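 note: kinase came from lysate of stimulated human HepG2 cells; signal reports phosphorylation of biotinylated GST-cJun 1-79 at Ser73 with 10 µM ATP; % is set by controls: 0 for no effect and ±100 for the full control effect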
Method in brief: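 Activity was read by AlphaScreen after JNK3-containing HepG2 lysate (cytokine pre-activated) phosphorylated biotinylated GST-cJun with 10 uM ATP at room temperature. Phospho-Ser73 cJun antibody with Protein-A acceptor beads provided detection.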

[8] = target: 3',5'-cyclic-AMP phosphodiesterase 4B (Homo sapiens) (UniProt Q07343); experiment: qHTS Assay for Inhibitors of PDE-IV (AID 607; active = well fitted activation curve with a large enough effect in the main read-out, with a control signal flat, not every such curve was filed as active; note: % of control where 0% means no effect); settings: HEK293 ACTOne CNG channel cells, membrane potential fluorescence; series mostly up to 22.9 µM
Method in brief: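 ACTOne HEK293 cells carry a modified cAMP-gated CNG channel and express endogenous PDE4; plated 1000 cells/well, compounds up to 22.9 uM final. Membrane-potential dye fluorescence (ex 535/em 590) was read; parental cells received 10 uM forskolin + 100 uM RO 20-1724.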

[9] = target: Cytochrome P450 2D6 (Homo sapiens) (UniProt P10635); experiment: qHTS Assay for Inhibitors and Substrates of Cytochrome P450 2D6 (AID 891; active = well fitted curve in the direction sought with a large enough effect; an effect the other way counts as inactive or inconclusive; note: potency is the fitted concentration of half-maximal effect; nearly all actives have a fitted effect of over 60% in size); settings: recombinant CYP2D6, luciferin-ME EGE luminescence; series mostly up to 11.4 µM
Method in brief: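 Luminescent read-out of luciferin formed by 5 nM human CYP2D6 demethylating 30 uM Luciferin-ME EGE (Km level) over 60 min at room temperature after NADPH regeneration addition. Data normalized to full inhibition by 1.43 uM quinidine.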

[10] = target: Glucocorticoid receptor (Homo sapiens) (UniProt P04150); experiment: GR-EFC Redistribution (AID 451; calls by dose curve; note: potency is the fitted concentration of half-maximal effect); settings: CHO-K1 GR-EFC translocation, beta-gal luminescence, 2 h
Method in brief: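 CHO-K1 cells expressing nuclear EA and GR-ED fragments of b-gal; compounds titrated up to 46 uM final, 2 h at 37 C. GR nuclear translocation read as complemented b-gal luminescence after 1 h RT detection.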

[11] = target: Cytochrome P450 2C19 (Homo sapiens) (UniProt P33261); experiment: qHTS Assay for Inhibitors and Substrates of Cytochrome P450 2C19 (AID 899; active = well fitted curve in the direction sought with a large enough effect; an effect the other way counts as inactive or inconclusive; note: % is set by controls: 0 for no effect and ±100 for the full control effect; nearly all actives have a fitted effect of over 60% in size); settings: recombinant CYP2C19, luciferin-H EGE luminescence; series mostly up to 11.4 µM
Method in brief: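 Luminescent read-out of luciferin formed from Luciferin-H EGE (10uM, equal to KM). Enzyme 5nM in 50mM KPO4; compound added, 10 min at 37C, then NADPH regenerating system for 60 min at 37C. Full inhibition defined by 57uM ketoconazole.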

[12] = target: Cytochrome P450 3A4 (Homo sapiens) (UniProt P08684); experiment: qHTS Assay for Activators of Cytochrome P450 3A4 (AID 885; active = well fitted curve in the direction sought with a large enough effect; an effect the other way counts as inactive or inconclusive; note: nearly all actives have a fitted effect of over 65% in size); settings: recombinant CYP3A4, Luciferin-PPXE luminescence, 60 min; series mostly up to 11.4 µM
Method in brief: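 CYP3A4 activity: Luciferin-PPXE O-dealkylation, 25uM substrate, 200mM KPO4, RT throughout. Read-out is luciferase luminescence; higher values reflect activation.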

Sequence of Cytochrome P450 1A2 (Homo sapiens) (P05177 whole entry, looked up): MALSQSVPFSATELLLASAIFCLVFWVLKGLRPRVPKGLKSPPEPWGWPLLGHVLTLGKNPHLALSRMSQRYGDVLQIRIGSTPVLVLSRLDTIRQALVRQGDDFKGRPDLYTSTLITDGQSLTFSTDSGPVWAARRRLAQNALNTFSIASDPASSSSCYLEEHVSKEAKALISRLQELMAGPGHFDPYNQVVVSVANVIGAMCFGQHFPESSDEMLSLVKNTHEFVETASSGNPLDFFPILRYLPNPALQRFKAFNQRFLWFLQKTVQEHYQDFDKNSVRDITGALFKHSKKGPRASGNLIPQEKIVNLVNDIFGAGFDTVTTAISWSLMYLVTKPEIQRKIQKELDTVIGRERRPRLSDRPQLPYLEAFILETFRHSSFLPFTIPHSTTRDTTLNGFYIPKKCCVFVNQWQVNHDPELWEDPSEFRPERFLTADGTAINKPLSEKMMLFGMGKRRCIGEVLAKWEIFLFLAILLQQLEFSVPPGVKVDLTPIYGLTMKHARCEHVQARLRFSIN
Sequence of Glucocorticoid receptor (Homo sapiens) (P04150 whole entry, looked up, the tested form may be a part): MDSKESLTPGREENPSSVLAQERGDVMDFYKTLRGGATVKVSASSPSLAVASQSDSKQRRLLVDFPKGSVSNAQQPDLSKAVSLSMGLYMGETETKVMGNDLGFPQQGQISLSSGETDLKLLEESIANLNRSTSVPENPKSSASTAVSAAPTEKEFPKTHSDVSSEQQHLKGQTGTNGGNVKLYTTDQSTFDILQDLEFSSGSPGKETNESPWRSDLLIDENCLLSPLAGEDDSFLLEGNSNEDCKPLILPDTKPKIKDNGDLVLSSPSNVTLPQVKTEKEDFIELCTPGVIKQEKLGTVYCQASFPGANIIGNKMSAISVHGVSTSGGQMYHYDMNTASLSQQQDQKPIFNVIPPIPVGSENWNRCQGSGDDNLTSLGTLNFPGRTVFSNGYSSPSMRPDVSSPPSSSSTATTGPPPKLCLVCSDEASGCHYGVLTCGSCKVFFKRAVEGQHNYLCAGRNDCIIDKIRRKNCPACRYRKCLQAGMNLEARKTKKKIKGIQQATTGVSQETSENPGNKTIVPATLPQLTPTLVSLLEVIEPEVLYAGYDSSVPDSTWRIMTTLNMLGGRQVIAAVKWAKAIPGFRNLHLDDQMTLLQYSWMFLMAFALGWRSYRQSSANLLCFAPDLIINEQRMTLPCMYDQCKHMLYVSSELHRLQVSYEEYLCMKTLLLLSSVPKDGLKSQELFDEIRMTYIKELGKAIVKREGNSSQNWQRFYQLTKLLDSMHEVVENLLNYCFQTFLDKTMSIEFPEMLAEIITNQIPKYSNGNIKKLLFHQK
Sequence of Lysosomal acid glucosylceramidase (Homo sapiens) (P04062 whole entry, looked up): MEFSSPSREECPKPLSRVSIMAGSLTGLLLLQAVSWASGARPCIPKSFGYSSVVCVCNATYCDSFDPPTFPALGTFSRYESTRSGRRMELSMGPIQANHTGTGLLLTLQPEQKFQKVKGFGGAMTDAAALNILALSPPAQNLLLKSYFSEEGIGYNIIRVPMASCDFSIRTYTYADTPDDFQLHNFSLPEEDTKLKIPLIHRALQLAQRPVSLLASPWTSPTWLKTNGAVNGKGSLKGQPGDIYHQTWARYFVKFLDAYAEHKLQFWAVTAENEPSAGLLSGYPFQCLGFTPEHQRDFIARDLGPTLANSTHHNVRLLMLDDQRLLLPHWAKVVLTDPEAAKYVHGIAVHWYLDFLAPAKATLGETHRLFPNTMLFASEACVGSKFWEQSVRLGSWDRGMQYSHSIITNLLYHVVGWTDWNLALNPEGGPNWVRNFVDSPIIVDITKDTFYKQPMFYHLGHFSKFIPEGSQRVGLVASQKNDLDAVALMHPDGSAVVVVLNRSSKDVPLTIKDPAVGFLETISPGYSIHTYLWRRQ
Sequence of 3',5'-cyclic-AMP phosphodiesterase 4B (Homo sapiens) (Q07343 whole entry, looked up): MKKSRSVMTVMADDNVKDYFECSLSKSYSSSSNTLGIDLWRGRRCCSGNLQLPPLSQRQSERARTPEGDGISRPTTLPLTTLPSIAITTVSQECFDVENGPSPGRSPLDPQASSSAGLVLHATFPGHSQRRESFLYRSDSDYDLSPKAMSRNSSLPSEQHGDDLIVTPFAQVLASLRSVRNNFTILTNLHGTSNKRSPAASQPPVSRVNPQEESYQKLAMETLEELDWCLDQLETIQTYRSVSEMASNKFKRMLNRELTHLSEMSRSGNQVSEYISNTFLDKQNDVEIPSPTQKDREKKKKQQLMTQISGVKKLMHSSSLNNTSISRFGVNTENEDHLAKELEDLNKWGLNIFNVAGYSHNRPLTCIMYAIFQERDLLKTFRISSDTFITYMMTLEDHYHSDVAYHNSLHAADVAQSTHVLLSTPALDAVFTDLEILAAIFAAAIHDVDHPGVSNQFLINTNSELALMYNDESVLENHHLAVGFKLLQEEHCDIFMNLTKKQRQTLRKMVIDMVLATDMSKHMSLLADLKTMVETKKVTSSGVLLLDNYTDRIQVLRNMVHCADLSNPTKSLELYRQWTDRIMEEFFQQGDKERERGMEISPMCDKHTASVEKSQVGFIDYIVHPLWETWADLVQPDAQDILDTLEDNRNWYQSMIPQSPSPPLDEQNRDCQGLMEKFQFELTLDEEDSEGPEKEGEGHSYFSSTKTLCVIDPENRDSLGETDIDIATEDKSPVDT
Sequence of Cytochrome P450 2D6 (Homo sapiens) (P10635 whole entry, looked up): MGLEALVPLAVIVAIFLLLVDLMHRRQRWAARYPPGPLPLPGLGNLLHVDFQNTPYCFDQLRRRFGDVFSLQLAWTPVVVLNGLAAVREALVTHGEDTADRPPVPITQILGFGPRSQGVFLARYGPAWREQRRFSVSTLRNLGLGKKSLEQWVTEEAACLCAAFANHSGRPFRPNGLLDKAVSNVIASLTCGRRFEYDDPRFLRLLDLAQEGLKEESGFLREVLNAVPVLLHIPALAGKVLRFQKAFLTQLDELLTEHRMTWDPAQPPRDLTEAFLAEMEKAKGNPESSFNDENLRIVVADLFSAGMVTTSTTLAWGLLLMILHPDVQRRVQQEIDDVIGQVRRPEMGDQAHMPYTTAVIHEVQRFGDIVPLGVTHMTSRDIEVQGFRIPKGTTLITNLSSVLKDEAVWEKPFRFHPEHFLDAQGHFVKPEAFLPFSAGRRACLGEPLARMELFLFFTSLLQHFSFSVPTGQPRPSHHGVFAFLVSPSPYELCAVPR
Sequence of Cytochrome P450 2C19 (Homo sapiens) (P33261 whole entry, looked up): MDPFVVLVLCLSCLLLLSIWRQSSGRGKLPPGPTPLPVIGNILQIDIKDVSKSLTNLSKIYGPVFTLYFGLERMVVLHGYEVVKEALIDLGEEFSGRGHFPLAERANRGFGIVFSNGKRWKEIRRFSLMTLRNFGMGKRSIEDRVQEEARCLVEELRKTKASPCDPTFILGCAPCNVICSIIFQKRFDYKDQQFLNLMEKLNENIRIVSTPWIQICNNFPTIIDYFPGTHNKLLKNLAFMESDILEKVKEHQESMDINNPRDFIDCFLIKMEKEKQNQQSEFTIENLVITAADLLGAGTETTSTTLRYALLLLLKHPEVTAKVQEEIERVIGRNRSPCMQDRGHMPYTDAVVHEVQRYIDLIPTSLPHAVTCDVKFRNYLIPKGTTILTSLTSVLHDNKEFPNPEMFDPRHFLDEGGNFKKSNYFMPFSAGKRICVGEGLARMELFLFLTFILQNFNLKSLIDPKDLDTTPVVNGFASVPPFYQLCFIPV
Sequence of Cytochrome P450 3A4 (Homo sapiens) (P08684 whole entry, looked up): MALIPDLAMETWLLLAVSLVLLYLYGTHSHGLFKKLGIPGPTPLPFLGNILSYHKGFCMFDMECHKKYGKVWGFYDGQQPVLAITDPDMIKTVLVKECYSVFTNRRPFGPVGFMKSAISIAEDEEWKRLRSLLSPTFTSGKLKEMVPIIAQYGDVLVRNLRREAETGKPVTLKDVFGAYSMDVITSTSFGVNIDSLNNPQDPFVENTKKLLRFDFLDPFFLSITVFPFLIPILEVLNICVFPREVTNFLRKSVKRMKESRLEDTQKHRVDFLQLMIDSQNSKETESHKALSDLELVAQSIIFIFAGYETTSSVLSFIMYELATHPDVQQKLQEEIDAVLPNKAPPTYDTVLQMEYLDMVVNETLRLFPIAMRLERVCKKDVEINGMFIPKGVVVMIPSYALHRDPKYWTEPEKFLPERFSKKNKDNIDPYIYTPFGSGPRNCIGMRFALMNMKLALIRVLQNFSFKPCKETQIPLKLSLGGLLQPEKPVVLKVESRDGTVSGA

C/C(=N/O)c1ccc2cc(Br)c3ccccc3c2c1
inactive: Potency [1] > 11.4 µM | activity change, negative = inhibition [2] 15% | activity change, negative = inhibition [3] -13.6% [at 2.29 µM] | activity change, negative = inhibition [4] 1.9% | activity, negative = inhibition [5] -6.91% | Potency [6] > 46 µM | Potency [7] | Potency [8]
active: Potency [9] 25.1 nM

NC(N)=N[C@@H]1C(O)[C@H](N=C(N)N)[C@@H](O)C(O)[C@H]1O (stereo partly specified)
inactive: Potency [1] > 11.4 µM | activity change, negative = inhibition [2] -5.59% | activity change, negative = inhibition [3] -4.9% [at 2.29 µM] | activity change, negative = inhibition [4] 13.4% | activity, negative = inhibition [5] -0.855% | Potency [6] > 46 µM | Potency [7] | Potency [8]

C[Si](C)(c1ccc(C(=O)O)cc1)c1ccc(C(=O)O)cc1
inactive: Potency [1] > 11.4 µM | activity change, negative = inhibition [2] -1.98% | Potency [3] | activity change, negative = inhibition [4] -2.05% | activity, negative = inhibition [5] 14.2% | Potency [6] > 46 µM | Potency [7]

c1ccc(CCc2cccnc2)nc1
inactive: Potency [1] > 11.4 µM | activity change, negative = inhibition [2] 12.9% | activity change, negative = inhibition [4] 14.1% | activity, negative = inhibition [5] 0.19% | Potency [6] > 46 µM | Potency [7] | Potency [8]
active: Potency [3] 398 nM

Nc1nc(-c2cc(-c3cccc4ccccc34)nc(N)n2)cc(-c2cccc3ccccc23)n1
inactive: Potency [1] > 11.4 µM | activity change, negative = inhibition [2] -7.45% | activity change, negative = inhibition [3] -4.4% [at 2.29 µM] | activity change, negative = inhibition [4] 3.93% | activity, negative = inhibition [5] -4.92% | Potency [6] > 46 µM | Potency [7] | Potency [8]

Cn1c(=O)c2[nH]c(CSCc3ccccc3)nc2n(C)c1=O
inactive: Potency [1] > 11.4 µM | activity change, negative = inhibition [2] 12.7% | activity change, negative = inhibition [3] -15.4% [at 2.29 µM] | activity change, negative = inhibition [4] 8.43% | activity, negative = inhibition [5] 4.21% | Potency [6] > 46 µM | Potency [10] > 9.22 µM | Potency [11]

Nc1cc2c(nc3c4ccccc4c(N)cc3[n+]2-c2cccc3ccccc23)c2ccccc12 (tested in a mixture with another compound)
active: Potency [3] 1260 nM | Potency [9] 1580 nM
inactive: Potency [1] > 11.4 µM | activity change, negative = inhibition [2] 11.3% | activity change, negative = inhibition [4] 8.58% | activity, negative = inhibition [5] 6.04% | Potency [6] > 46 µM | Potency [10] > 9.22 µM | Potency [8]

CN(C)c1ccc(N=Nc2cccc3ccoc23)cc1
active: Potency [3] 251 nM
inactive: Potency [1] > 11.4 µM | activity change, negative = inhibition [2] 1.15% | activity change, negative = inhibition [4] -18.9% | activity, negative = inhibition [5] 4.35% | Potency [6] > 46 µM | Potency [10] > 9.22 µM | Potency [8] | Potency [12]
